Results reported in the supplement of paper PMC10338343.
± gives the standard deviation.

These sequences were tested on MILI (PIWIL2) piRISC loaded with piRNA #1 (26 nt) (assay: pre-steady-state target cleavage rate (min^-1); guide: piRNA #1 5'p-UGAGGUAGUAGGUUGUAUAGUAUCCA; MIWI and MILI are mouse PIWI proteins and EfPiwi is from a freshwater sponge; tags in brackets are library labels; higher = faster piRNA-guided slicing of the target). Settings: auxiliary factor: 500 nM mouse GTSF1.
Procedure: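 Cleave-'n-Seq: a library of target RNAs (target site embedded in constant flanks, ACAGCATTCCGCGTTAGTGATATCCG... 5' flank; DNA-blocked outside the site) at 0.1 nM was incubated with 1 nM active mouse MILI or MIWI piRISC (synthetic 5'-monophosphorylated piRNA guide) with or without 500 nM mouse GTSF1 at 33 °C for 1 min to 16 h. Uncleaved targets were sequenced and normalised to non-target controls, and the pooled three trials were fitted to a burst-and-steady-state model to give the pre-steady-state cleavage rate (min^-1; k3 is constrained to at most 1e-4). Sequence is the target site only; target names encode pairing extent (gX:gY) and contiguous / 1-mismatch / 2-mismatch / bulge geometry. Fits with R² ≤ 0 are excluded.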

GGAGAGGAUACUAAUCAACCUACUACCUCA and GGAGUGGAUACAAUACUACCUACUACCUCA are within error of each other in “pre-steady-state target cleavage rate” value: 0.148 ± 0.011 for the first, 0.16 ± 0.013 for the second.

GGAGACGACUACUAUACAACCUACUACCUCA and GGAGUGGAUACUAUCACAACCUACUACCUCA are within error of each other in “pre-steady-state target cleavage rate” value: 0.204 ± 0.017 for the first, 0.199 ± 0.013 for the second.

First: GGAGACCUAACUAUACAACGUACUACCACA
Second: GGAGACCAUACAAUACAACCUACUACCACA
The “pre-steady-state target cleavage rate” value of the first is lower: 0.0131 ± 0.0058 for the first, 0.177 ± 0.022 for the second.

First: GGAGUGGAUACUAUACAACGUACUACGUCA
Second: GGAGACCUAUCAAUACAACCUACUUCCUCA
The “pre-steady-state target cleavage rate” value of the first is lower: 0.0108 ± 0.0027 for the first, 0.0355 ± 0.0087 for the second.

First: GGAGACGAUACUAUAGAUCCUACUACCUCA
Second: GGAGACCUAACUAUACUACCUACUACCUGA
The “pre-steady-state target cleavage rate” value of the first is higher: 0.224 ± 0.013 for the first, 0.0917 ± 0.025 for the second.

Going from GGAGACCUAUGAUUAUAACCUACUACCUCA to GGAGUGGAAUACUAUACAACCUACUACCUCA, the “pre-steady-state target cleavage rate” value rises from 0.00484 ± 0.0026 to 0.165 ± 0.0081.

Compared with GGAGACCUAUGAAUACAACCUACUACUUCA, GGAGACCUAUCUAUACAACCUAGCUACCUCA is higher in “pre-steady-state target cleavage rate” value: 0.00709 ± 0.0022 for the first, 0.0218 ± 0.0062 for the second.

First: GGAGACCUAUCUUUACAACCUACUACCUGA
Second: GGAGACCUUACUAUACAAACUACUACCUCA
The “pre-steady-state target cleavage rate” value of the first is lower: 0.0554 ± 0.012 for the first, 0.204 ± 0.014 for the second.

Going from GGAGACGAUACUAUACAACCAUACUACCUCA to GGAGAGGAUAGUAUACAACCUACUACCACA, the “pre-steady-state target cleavage rate” value rises from 0.00651 ± 0.0034 to 0.0774 ± 0.011.

Compared with GGAGUGGAAAGUAUACAACCUACUACCUCA, GGAGACCUAUCUAUACAACCUAGAACCUCA is lower in “pre-steady-state target cleavage rate” value: 0.118 ± 0.0086 for the first, 0.00829 ± 0.0026 for the second.

Going from GGAGACCUAUGAUAUGAACCUACAACCACA to GGAGACGCAUACUAUACAACCUACUACCUCA, the “pre-steady-state target cleavage rate” value rises from under 0.0001 to 0.268 ± 0.024.

Compared with GGAGAGCAUACUUUACAACCUACUACCUCA, GGAGAGCAUAGUAUACAACCUACUACCUCA is lower in “pre-steady-state target cleavage rate” value: 0.138 ± 0.01 for the first, 0.0921 ± 0.0087 for the second.

Compared with GGAGACGAUACUAUACUUGCUACUACCUCA, GGAGAGGAUUCUAUACAUCCUACUACCUCA is higher in “pre-steady-state target cleavage rate” value: 0.0658 ± 0.0062 for the first, 0.263 ± 0.013 for the second.

Going from GGAGUGGAUACUAUACAACCUACUACCUCCA to GGAGACCUAUGAUUACAACGUACUUCCUCA, the “pre-steady-state target cleavage rate” value falls from 0.223 ± 0.011 to 0.00374 ± 0.0031.

Going from GGAGACCUUACUAUACAACCUACGUACCUCA to GGAGACCUUUGAAUACAACCUACUACCUCA, the “pre-steady-state target cleavage rate” value falls from 0.0918 ± 0.0092 to 0.00751 ± 0.0038.

Compared with GGAGACGAUACUAUACAACCUAGAACCUCA, GGAGAGGAUACUAUACAACCUACUACCAUCA is higher in “pre-steady-state target cleavage rate” value: 0.0145 ± 0.0064 for the first, 0.0616 ± 0.0087 for the second.

GGAGACGAUACUAUACAACCUACAACGUCA and GGAGACCUAUGAAUACCACCUACUACCUCA are within error of each other in “pre-steady-state target cleavage rate” value: 0.00524 ± 0.0044 for the first, 0.00372 ± 0.0036 for the second.

First: GGAGACGAUACUAUACAACAUACUACCUCA
Second: GGAGACCUUACUAUACAACCUUCAACCUCA
The “pre-steady-state target cleavage rate” value of the first is higher: 0.0988 ± 0.0095 for the first, 0.00437 ± 0.003 for the second.

Going from GGAGUGGAUACAAUACAACCUAGUACCUCA to GGAGAGGAUACUAUACCACCUACUACCUCA, the “pre-steady-state target cleavage rate” value rises from 0.0718 ± 0.013 to 0.212 ± 0.019.

First: GGAGAGGAUUCUAUACAACCUACUACCACA
Second: GGAGACCUAUGAUAUCAUGGUACUACCUCA
The “pre-steady-state target cleavage rate” value of the first is higher: 0.113 ± 0.011 for the first, under 0.0001 for the second.
